Measurements published in PubChem BioAssay AID1694 (National Center for Advancing Translational Sciences (NCATS), 2009).
Inconclusive results are not listed. A call without a number means that no potency is given here. Calls of active or inactive are those of the source. The call rests on the fitted dose curve; in most records, active means well fitted curve in the direction sought with a large enough effect; inconclusive means small, poorly fitted or top-dose-only effect, or another doubt; inactive means no such curve, though single readings can be large or run the other way.

Test: Confirmation Concentration-Response Assay for Inhibitors of Tau Fibril Formation, Total Fluorescence Counterscreen for Fluorescence Polarization
Conditions: Alexa594-tau K18 total fluorescence counterscreen, interference, tau K18 with P301L mutation; series mostly up to 100 µM
From the text: NIH Molecular Libraries Probe Production Network [MLPCN] NIH Chemical Genomics Center [NCGC] MLPCN Grant: X01 MH083262-01 Assay Provider: Carlo Ballatore, University of Pennsylvania NCGC Assay Overview: The microtubule-associated protein tau is an abundant protein in the axons of neurons that stabilizes microtubules. With its ability to modulate microtubule dynamics, tau contributes directly or indirectly, to key structural and regulatory cellular functions. Particularly important is the influence tau exerts on axonal transport, which allows signaling molecules, trophic factors and other essential cellular constituents to travel along the axons. Under pathological conditions, tau becomes sequestered into insoluble aggregates called neurofibrillary tangles. This phenomenon is believed to have pathological consequences by promoting axonal transport deficits that ultimately lead to synaptic dysfunction and neuronal loss. To identify inhibitors of tau aggregation, a heparin-induced tau fibril formation assay was used that employed a recombinantly expressed fragment of tau, K18 (Q242-E372), bearing a P301L mutation (Gustke et al. 1994; Hong et al. 1998). […] Total fluorescence (555 nm excitation and 632 nm emission) was measured to identify fluorescent or absorbent compounds at this wavelength. Such compounds may be artifacts that interfere with the Alexa 594 Tau fluorescence polarization assay. Gustke, N., B. Trinczek, et al. (1994). "Domains of tau protein and interactions with microtubules." Biochemistry 33(32): 9511-22. Hong, M., V. Zhukareva, et al. (1998). "Mutation-specific functional impairments in distinct tau isoforms of hereditary FTDP-17." Science 282(5395): 1914-7. Li, W. and V. M. Lee (2006). "Characterization of two VQIXXK motifs for tau fibrillization in vitro." Biochemistry 45(51): 15692-701. von Bergen, M., S. Barghorn, et al. (2001). "Mutations of tau protein in frontotemporal dementia promote aggregation of paired helical filaments by enhancing local beta-structure." J Biol Chem 276(51): 48165-74.
For screening, 2 uL/well human K18 P301L (15 uM unlabeled and 0.24 uM Alexa 594-labeled tau final concentrations) in reagent buffer (100 mM sodium acetate pH 7) was dispensed into black solid 1536-well plates (Grenier) using a solenoid-based dispenser. Following transfer of 23 nL compound or DMSO vehicle by a pin tool, 2 uL/well heparin (20 uM final concentration) in reagent buffer was added and the plate centrifuged 15 s at 1000 RPM. Plates were incubated 6 hr at 37 C and then 1 uL/well ThT (30 uM final concentration) was added. After a 1 hr ambient incubation, the plates were read by an Envision (Perkin Elmer) to monitor Alexa 594 FP (555 nm excitation and 632 nm emission). Keywords: NIH Roadmap, MLPCN, MLI, MLSMR, NCGC, qHTS, tau, tauopathies, Alzheimer's disease, fibril, neurodegeneration, aggregation

SMILES	Potency
COC(=O)c1c(NC(=O)C(C)(C)C)sc2c1C(C(=O)OC)CC2 (stereo not given)	inactive
Cc1ccc(NC(=O)N2CCN(c3ccccn3)CC2)cc1	inactive
O=C(Nc1cccc(-c2nc3ccccc3o2)c1)c1cc([N+](=O)[O-])ccc1N1CCOCC1	inactive
COc1ccc2c(c1)c(CC(=O)Nc1ccc(C(C)=O)cc1)c(C)n2C(=O)c1ccc(Cl)cc1	inactive
Cc1ccc(N(C)S(=O)(=O)c2nnc(NC(=O)C3CCCCC3)s2)cc1	inactive
CCOC(=O)c1ccc(S(=O)(=O)Nc2nc3cc(S(=O)(=O)NC4=NCCCCC4)ccc3s2)cc1	inactive
Nc1c(-c2ccccc2)cc[nH]c1=O	inactive
Cc1cc2c(N)cccc2nn1	inactive
CC(C)C(C)NC(=O)CSc1nc2scc(-c3ccco3)c2c(=O)n1-c1ccccc1 (stereo not given)	inactive
CCOC(=O)c1nn(-c2ccccc2)c(=O)c2c(N)sc(C)c12	inactive
CCOC(=O)c1nn(-c2ccc(OC)cc2)c(=O)c2c(NC(=O)Cc3ccccc3)scc12	inactive
O=C(O)CN1C(=O)/C(=C/c2ccc(-c3cccc(Cl)c3)o2)SC1=S	inactive
COC(=O)C1CCc2sc(NC(=O)Cc3ccccc3)c(C(=O)Nc3ccc(Cl)cc3)c21 (stereo not given)	inactive
COC(=O)c1ccccc1NC(=O)CSc1nc2sc3c(c2c(=O)[nH]1)CCCC3	inactive
O=S(=O)(c1ccc(N=C2NN=C(c3cc(F)ccc3F)CS2)cc1)N1CCOCC1	inactive
COc1ccc2c(c1)c(CC(=O)N1CCOCC1)c(C)n2C(=O)c1ccc(Cl)cc1	inactive
O=C(Nc1nnc(S(=O)(=O)Nc2ccccc2)s1)C1CCCCC1	inactive
COc1ccc(NC(=O)c2c(NC(=O)Cc3ccccc3)sc3c2CCCC3)cc1	inactive
CC(C)(C)c1ccc(NC(=O)N2CCN(c3ccc([N+](=O)[O-])cn3)CC2)cc1	inactive
Cc1ccc(N2C(=O)SC(Cc3ccccc3)C2=O)cc1 (stereo not given)	inactive
COC(=O)c1c(NC(=O)CCCOc2ccc(C)cc2)sc2c1C(C(=O)OC)CC2 (stereo not given)	inactive
N#Cc1cccc(NC(=O)c2ccc3c(c2)N(Cc2cccc(Cl)c2)C(=O)c2ccccc2S3(=O)=O)c1	inactive
Nc1scc2c(C(=O)O)nn(-c3ccccc3)c(=O)c12	inactive
COc1ccc2[nH]c(=O)c(CNc3ccccc3OC)cc2c1	inactive
Nc1cc(-c2ccncc2)c[nH]c1=O	inactive
